Measurements: PubChem BioAssay (NCI)
“And” between values parts separate entries of the source, which are not always exact repeats. Identical values can stand only once. About 83,000 compounds went through this panel and 20% of them were active in at least one assay; those are over-represented in the sample as a whole.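 Step 1: grow cells in 96-well plates. Step 2: add test compound at a single concentration. Step 3: incubate 48 h. Step 4: record percent growth.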 The source made the active and inactive calls. How the source made its calls: active means growth percent below 10; inactive means the rest.

What was measured:
Test in all cases: NCI-60 one-dose screen, 48 h (100 = growth as untreated, 0 = no growth, -100 = all killed)
Details in all cases: 10 µM unless noted
T-47D breast = system: T-47D breast
BT-549 breast = system: BT-549 breast
MDA-MB-435 melanoma = system: MDA-MB-435 melanoma
SW-620 colon = system: SW-620 colon
MCF7 breast = system: MCF7 breast
HCT-116 colon = system: HCT-116 colon
HCC-2998 colon = system: HCC-2998 colon
KM12 colon = system: KM12 colon

Compound	growth (T-47D breast)	growth (BT-549 breast)	growth (MDA-MB-435 melanoma)	growth (SW-620 colon)	growth (MCF7 breast)	growth (HCT-116 colon)	growth (HCC-2998 colon)	growth (KM12 colon)
COC(=O)c1nc(N)nc(C(=O)OC)c1C(=O)c1ccc(OC)cc1	101% (inactive) and 35.5% (inactive)	144% (inactive) and 77.1% (inactive)	104% (inactive) and 66.8% (inactive)	113% (inactive) and 61.9% (inactive)	96% (inactive) and 41.9% (inactive)	108% (inactive) and 38.1% (inactive)	108% (inactive) and 79.3% (inactive)	107% (inactive) and 53.7% (inactive)
Nc1ccccc1Nc1ccccc1	88.1% (inactive) and 83.5% (inactive)	70.9% (inactive) and 58.4% (inactive)	91.5% (inactive)	106% (inactive) and 112% (inactive)	93.8% (inactive) and 91.8% (inactive)	86.6% (inactive) and 88.8% (inactive)	98.7% (inactive) and 96.4% (inactive)	85.8% (inactive) and 79.6% (inactive)
O=[N+]([O-])c1ccc(/C=N\NC(=S)Nc2ccc(F)cc2)cc1	94.5% (inactive) and 88.4% (inactive)	97.9% (inactive)	109% (inactive) and 101% (inactive)	106% (inactive) and 94.1% (inactive)	89% (inactive) and 97.8% (inactive)	71.7% (inactive) and 53% (inactive)	106% (inactive) and 87.6% (inactive)	98.6% (inactive) and 81.3% (inactive)
O=CC(O)C(O)C(O)CO (centres undefined)	109% (inactive) and 96.5% (inactive)	104% (inactive)	112% (inactive) and 109% (inactive)	107% (inactive) and 104% (inactive)	97.5% (inactive) and 94.6% (inactive)	112% (inactive) and 102% (inactive)	101% (inactive)	103% (inactive) and 102% (inactive)
NC(=O)C1CC2C=CC1C2 (centres undefined)	101% (inactive) and 100% (inactive)	93% (inactive) and 112% (inactive)	106% (inactive) and 100% (inactive)	96.2% (inactive) and 97.5% (inactive)	100% (inactive) and 102% (inactive)	92.5% (inactive) and 91.5% (inactive)	76.5% (inactive) and 110% (inactive)	112% (inactive) and 105% (inactive)
O=C1C2=C(C(=O)c3ccccc31)C(O)(S(=O)(=O)O)C(O)(S(=O)(=O)O)C1N=CC=CC21 (centres undefined)	39% (inactive) and -21.9% (active)	39.6% (inactive) and 24.6% (inactive)	44.1% (inactive) and 39% (inactive)	32.5% (inactive) and 21.5% (inactive)	29.1% (inactive) and 24.9% (inactive)	23.1% (inactive) and 8.66% (active)	44.6% (inactive) and 28.3% (inactive)	41.6% (inactive) and 32.6% (inactive)
Fc1ccccc1Nc1n[nH]c(=S)s1	103% (inactive)	112% (inactive)	117% (inactive)	105% (inactive)	105% (inactive)	98% (inactive)	110% (inactive)	104% (inactive)
CC(C(=O)O)n1cc(C#N)c(=O)[nH]c1=O (centres undefined)	108% (inactive) and 101% (inactive)	99.4% (inactive)	94.8% (inactive) and 106% (inactive)	101% (inactive) and 106% (inactive)	101% (inactive) and 93% (inactive)	105% (inactive)	101% (inactive) and 104% (inactive)	101% (inactive) and 107% (inactive)
CO/N=C/C=C\C(=O)N/C=C/C[C@H]1/C=C/[C@H](O)/C=C\C=C\c2cccc(O)c2C(=O)O1	16.4% (inactive) and 17.4% (inactive)	31.6% (inactive) and 46.9% (inactive)	6.42% (active) and -15.8% (active)	17.5% (inactive) and 8.83% (active)	35.6% (inactive) and 26.1% (inactive)	21.3% (inactive) and 14.9% (inactive)	59.3% (inactive) and 29.1% (inactive)	34.3% (inactive) and 20.8% (inactive)
COc1ccc(/C(C#N)=C/c2ccccn2)cc1	88.7% (inactive) and 115% (inactive)	103% (inactive)	97% (inactive) and 106% (inactive)	112% (inactive) and 130% (inactive)	104% (inactive) and 102% (inactive)	96.3% (inactive) and 104% (inactive)	97.7% (inactive) and 103% (inactive)	101% (inactive) and 102% (inactive)
O=C(O)CN(CCN(CC(=O)O)CC(=O)O)CCN(CC(=O)O)CC(=O)O	9.23% (active) and 101% (inactive)	-10.9% (active) and 92.1% (inactive)	17.1% (inactive) and 101% (inactive)	10.5% (inactive) and 109% (inactive)	18% (inactive) and 85.5% (inactive) and 101% (inactive)	3.66% (active) and 91.9% (inactive) and 100% (inactive)	15.8% (inactive) and 105% (inactive) and 110% (inactive)	15.9% (inactive) and 112% (inactive) and 108% (inactive)
O=C(O)CCCCc1ccc([N+](=O)[O-])cc1	102% (inactive) and 107% (inactive)	100% (inactive)	111% (inactive) and 113% (inactive)	96.4% (inactive) and 116% (inactive)	92.4% (inactive) and 98.2% (inactive)	103% (inactive) and 102% (inactive)	106% (inactive) and 94.9% (inactive)	91.1% (inactive) and 108% (inactive)
CN(C)c1ccc2nc3ccc(=[N+](C)C)cc-3sc2c1	11.8% (inactive) and 4.2% (active) and 27.3% (inactive)	60.2% (inactive) and 69.8% (inactive) and 71.9% (inactive)	-43.7% (active) and -14% (active) and 52.5% (inactive)	15.2% (inactive) and 15.3% (inactive) and 14.7% (inactive)	12.7% (inactive) and -5.86% (active) and 7.47% (active)	4.82% (active) and 4.09% (active) and 11.1% (inactive)	49% (inactive) and 36.7% (inactive) and 53.9% (inactive)	36.6% (inactive) and 33% (inactive) and 48.2% (inactive)
